Peg3 prom inh – reduces Peg3 promoter-driven luciferase expression in HeLa; 360,000 tested, 1.7% active; HeLa PEG-Prom luciferase reporter, luminescence, overnight; inhibition, % at 20 µM;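 active means inhibition of at least 50% at 20 µM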
CF NFkB inh – blocks PAF-induced NF-kB reporter in cystic fibrosis cells | inhibition, % at 5 µM | KKLEB NF-kB-GFP reporter, GFP fluorescence overnight | 360,000 tested, 0.86% active | AID 588850;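 active means at least 50% inhibition at 5 µM, scaled per plate between neutral and stimulator controls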;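 further: PAF is a Pseudomonas aeruginosa culture filtrate used as stimulus; plate controls were PAF-stimulated DMSO wells for no effect and unstimulated DMSO wells for full effect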
ABHD5-PLIN5 inh – inhibitors of human ABHD5-perilipin-5 interaction | Q00G26+Q8WTS1 | Split G. princeps luciferase complementation, luminescence, 4 h | inhibition, % at 4 µM | 360,000 tested, 0.78% active | AID 602281;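 active means inhibition above the mean inhibition across every tested compound plus 3 SD, cut at about 22% in these data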;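 further: 0% = DMSO only wells and the 100% control is not disclosed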
Target sequence (Q00G26 whole entry, looked up): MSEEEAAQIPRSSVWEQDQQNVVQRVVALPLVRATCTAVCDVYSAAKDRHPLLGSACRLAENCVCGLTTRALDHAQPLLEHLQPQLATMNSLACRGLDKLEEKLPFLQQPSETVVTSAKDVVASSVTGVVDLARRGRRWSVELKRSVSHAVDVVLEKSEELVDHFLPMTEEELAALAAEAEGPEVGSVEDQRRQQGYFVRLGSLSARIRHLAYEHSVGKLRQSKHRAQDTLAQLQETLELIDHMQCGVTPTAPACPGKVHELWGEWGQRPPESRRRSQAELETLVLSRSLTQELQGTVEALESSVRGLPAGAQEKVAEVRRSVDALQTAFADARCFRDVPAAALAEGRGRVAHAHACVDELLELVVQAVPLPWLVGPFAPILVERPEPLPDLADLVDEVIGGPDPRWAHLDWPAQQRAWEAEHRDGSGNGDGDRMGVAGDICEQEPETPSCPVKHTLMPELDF
Target sequence (Q8WTS1 whole entry, looked up): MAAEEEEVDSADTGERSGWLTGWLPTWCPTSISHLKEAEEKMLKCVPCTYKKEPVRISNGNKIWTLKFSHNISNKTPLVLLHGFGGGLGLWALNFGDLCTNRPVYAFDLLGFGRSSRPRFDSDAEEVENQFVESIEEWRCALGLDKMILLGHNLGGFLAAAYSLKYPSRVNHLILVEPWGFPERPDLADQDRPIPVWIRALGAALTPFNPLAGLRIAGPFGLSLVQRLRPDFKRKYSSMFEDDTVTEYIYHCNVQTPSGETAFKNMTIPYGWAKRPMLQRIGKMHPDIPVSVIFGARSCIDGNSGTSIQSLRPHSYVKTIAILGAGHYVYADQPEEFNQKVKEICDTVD
HIF-2a block – inhibitors of HIF-2a. 786-0 RCC cells HIF-2a reporter, luciferase luminescence, overnight. inhibition, % at 18.8 µM. 360,000 tested, 0.72% active. AID 624352;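 active means inhibition of the luminescence signal of 40% or more relative to plate controls, in a single-dose primary screen at 18.75 µM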
KKLEB tox – counter-screen for CF NF-kB inhibitors: cytotoxicity; KKLEB CF airway cells viability, ATPlite luminescence, overnight; active compounds read low; cells stimulated with P. aeruginosa culture filtrate; activity change (cytotoxicity), % at 5 µM; 360,000 tested, 0.36% active; AID 602141;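 active means corrected activity change at or below -50% at 5 µM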
TRPM1 prom inh – reduces MITF-dependent TRPM1 promoter luciferase signal | SK-MEL-5 TRPM1 promoter luciferase, 24 h | inhibition, % at 12.5 µM | 330,000 tested, 0.83% active | AID 488899;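 active means mean inhibition across replicates of 60% or more, whatever share of single replicates reaches that level; inconclusive means some that reach 60%, reason not given; inactive means mean inhibition across replicates below 60%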
Active calls of the source: *; ? = inconclusive; nt = no result given. A selection: hits, their analogues and other compounds. The true share with any hit is near 3%.

SMILES	Peg3 prom inh	CF NFkB inh	ABHD5-PLIN5 inh	HIF-2a block	KKLEB tox	TRPM1 prom inh
O=C(Nc1ccc(N2CCOCC2)cc1)Nc1ccc2nc(-c3ccco3)c(-c3ccco3)nc2c1	47.0	69.8*	12.7	0.1	-41.8	-12.5
O=[N+]([O-])c1ccc(N2N=C(c3ccccc3)CC2c2ccccc2O)cc1 (stereo unspecified)	53.0*	40.8	-1.8	-0.1	-37.1	2.9
O=C(NC(=S)Nc1ccc2nc[nH]c2c1)c1ccccc1	-228.5	-2.0	2.0	-258.3	-5.9	-98.3
O=C(/C=C/NNC(=O)c1ccccc1)c1ccccc1	-31.5	-10.4	1.7	-44.9	0.6	-4.0
CCc1ccc(NC(=O)NCC2CCN(Cc3cccc(Cl)c3)CC2)cc1	35.3	5.1	5.0	14.8	-2.2	7.9
COc1ccc(NS(=O)(=O)c2cccc(C(=O)N3CCCC3)c2)cc1	57.8*	10.9	-2.6	9.9	12.8	7.4
CNC(=O)c1[nH]cnc1C(=O)Nc1ccccc1	-45.7	7.4	-0.6	-62.5	7.6	-18.9
Fc1ccc(NC(=S)NC2CCN(Cc3ccccc3)CC2)cc1	9.0	2.3	-1.4	2.2	7.3	-3.0
CCOC(OCC)c1nc(N)[nH]c(=O)c1CCCCc1ccccc1	8.4	4.6	-0.6	13.1	-15.0	0.0
CC(/C=C/c1ccco1)=N\NC(=O)c1cccc(Cl)c1	-55.2	-9.1	3.0	-47.3	-3.4	-24.6
O=C(CSc1ccc(-c2ccccn2)nn1)Nc1cccc(F)c1	-46.9	4.4	4.4	-122.5	7.4	-6.3
COc1cc(C(=O)NC2CCN(C)CC2)ccc1Nc1ncc2c(n1)N(Cc1ccccc1)CCC(=O)N2C	-105.3	-171.0	5.1	-152.3	-28.6	47.3
CC(/C=C/c1ccco1)=N/NC(=O)c1ccccc1Cl	-34.6	-14.4	22.1*	-58.5	1.0	-13.0
CC1CCc2cc(F)ccc2N1C(=O)CSc1nnc2c(n1)[nH]c1ccccc12 (stereo unspecified)	64.6*	-12.8	4.9	16.9	10.2	-5.2
N/C(=N\OC(=O)c1ccc(Cl)c([N+](=O)[O-])c1)c1ccccn1	42.1	-15.7	12.3	-29.0	-9.9	-0.3
COc1ccc(/C=C2\SC(=N)N(c3nccs3)C2=O)cc1OC	-13.0	13.6	-5.5	-37.0	-8.8	-1.8
CC(C)C[C@H]1COc2cc(N3CCC[C@@H]3CO)ccc2S(=O)(=O)N1	nt	nt	-11.7	-5.7	nt	nt
COc1cc(/C=C/C(C)=O)cc(OC)c1OC	-0.6	-5.6	1.5	8.2	10.3	0.1
O=C(Cc1ccc2c(c1)OCO2)NN=Cc1ccc([N+](=O)[O-])o1	-5.2	-6.6	3.8	-26.5	-13.6	73.0*
Cc1cc(NC(=O)COC(=O)C2COc3ccccc3O2)no1 (stereo unspecified)	64.0*	-4.9	-3.8	11.1	-3.7	12.1
O=C(CN1C(=O)c2cccc3cccc1c23)Nc1ccccc1C(=O)NCc1ccco1	16.6	13.2	22.9*	30.1	-2.1	-8.6
C#CCOCCOCCOCCNc1nc(N2CCN(C(=O)CCCCCCCCCCNC(=O)[C@@H](CCC(=O)O)n3cc(CCCCCN)nn3)CC2)nc(N2CCN(C(=O)CCCCCCCCCCNC(=O)[C@H](CO)n3cc(CCCSC)nn3)CC2)n1	-8.8	-5.0	46.9*	-4.0	-1.6	-8.3
CCN1/C(=C/c2ccc3cc(C)ccc3[n+]2C)Sc2ccc3sccc3c21	110.6*	-65.5	14.4	42.4*	-3.7	77.3*
CC1CN(C(=O)COC(=O)Cc2c(Cl)cccc2Cl)CC(C)O1 (stereo unspecified)	10.3	-24.0	7.2	-2.4	-4.6	14.2
COc1cccc(N2CCN(C(=O)CCCCCNc3nc(=S)[nH]c4ccccc34)CC2)c1	62.8*	3.7	-0.3	-0.4	-20.6	-4.2
SMILES	Peg3 prom inh	CF NFkB inh	ABHD5-PLIN5 inh	HIF-2a block	KKLEB tox	TRPM1 prom inh
CN1C2CCC1/C(=C\c1ccc(F)cc1)C(=O)/C2=C/c1ccc(F)cc1	18.4	-37.0	11.5	81.7*	0.3	25.7
O=C(c1ccc(NS(=O)(=O)c2ccccc2)cc1)N1CCCC1	17.5	4.5	-0.1	11.0	-3.1	8.8
CCCCNC(=S)N(C)/N=C/c1c(F)c(F)c(F)c(F)c1F	71.3*	-16.1	-2.5	19.3	-1.1	5.8
O=C(OCC(=O)c1c[nH]c2ccccc12)c1cc2ccccc2cc1O	-26.5	1.2	-3.0	-44.2	3.7	-3.7
O=C(O)c1cccc(N2C(=O)/C(=C/c3ccc([N+](=O)[O-])cc3)C=C2c2ccccc2)c1	53.2*	4.0	7.9	56.6*	4.2	9.6
O=C(c1cccc(-c2ccccc2F)c1)N1CC[C@@H](N2CCC(O)CC2)[C@H](O)C1	-8.8	-1.8	-2.4	14.9	1.2	1.9
Cc1cc(C)n(CCOc2ccc(Br)cc2)n1	-8.8	-20.2	-4.0	-16.7	9.8	-7.2
O=C1CC(N(CCc2ccccc2)C(=S)Nc2ccccc2)C(=O)N1c1ccc(Br)cc1 (stereo unspecified)	54.2*	10.8	-8.3	-30.5	-7.5	-9.9
CCC(C)c1ccc(S(=O)(=O)N2CCN(C(C)CC(=O)O)CC2)cc1 (stereo unspecified)	0.9	-0.6	-7.0	14.2	-2.6	-7.7
NC(CCc1ccccc1)c1csc(Nc2nncc3ccccc23)n1 (stereo unspecified)	89.8*	26.2	-0.1	-4.2	-7.8	nt
CCc1ccc(C(O)(c2ccccc2OC)C(CN2CCOCC2)c2ccccc2)cc1 (stereo unspecified)	3.7	9.2	2.0	3.2	0.0	-2.2
O=C(C=Cc1cccs1)c1cccs1	-116.0	13.9	8.5	-69.7	-11.9	-24.8
c1cc(-c2cc3cc(N4CCOCC4)ccc3o2)cs1	-98.1	-6.6	-5.4	-247.4	-70.2*	-31.5
Cc1ccc(-c2csc3nc4c5ccccc5c(NCCCN(C)C)nn4c(=O)c23)cc1	109.3*	10.7	17.3	-7.6	-59.7*	84.9*
O=C(Cc1ccccc1)NNc1c2ccccc2nc2ccccc12	10.5	-44.7	-1.9	7.1	-1.5	13.8
CCOC(=O)C1CCN(C(=O)C2(NC(=O)NC3CCCCC3)CCCCC2)CC1	63.7*	4.6	0.4	13.3	3.8	1.3
CCN(CC)CCC(=O)Nc1cccc2c1C(=O)c1ccccc1C2=O	106.9*	-121.6	1.0	34.1	-1.1	70.9*
C=C1C(=O)C=C2CN(C(=O)c3ccccc3)[C@@](Cc3ccc(F)cc3)(C(=O)OC)[C@@H]12	99.4*	75.0*	74.9*	97.2*	-91.2*	99.3*
S=C(Nc1ccc(Cl)c(Cl)c1)NC1CCN(Cc2ccccc2)CC1	93.3*	11.1	16.8	21.3	-15.1	36.8
O=C1CC2(CCN(C(=O)c3cccc(Br)c3)CC2)Oc2ccccc21	-8.3	19.0	-1.5	18.8	3.2	6.1
CCc1ccc2nc(N(CCCN(C)C)C(=O)c3ccc(S(=O)(=O)N4CCCc5ccccc54)cc3)sc2c1	106.1*	34.1	16.6	-25.4	-34.1	12.8
CCOC(=O)CNC(=O)CN1CCCN(S(=O)(=O)c2ccc(Br)s2)CC1	-0.6	-1.6	6.4	24.2	7.5	6.8
O=C(CN1C(=O)c2ccccc2S1(=O)=O)Nc1ccccc1C(=O)NCc1ccco1	-3.1	7.6	-7.8	6.3	-1.0	-0.3
O=C(NC(Nc1ncc(S(=O)(=O)c2ccc([N+](=O)[O-])cc2)s1)(C(F)(F)F)C(F)(F)F)c1ccc(Cl)cc1	41.9	49.5	1.3	-2.9	-55.2*	17.6
O=C(NCCN1CCN(c2ccccc2)CC1)c1ccc2c(c1)[nH]c(=S)n1c3ccccc3nc21	50.4*	12.7	5.2	27.2	0.4	3.7

Compound activity as filed in PubChem BioAssay.
